# Compound activity from PubChem.
# CHX counter: Cycloheximide Counterscreen for Small Molecule Inhibitors of Shiga Toxin. actives 12% (n = 300,000). AID 2314, 2010. cell reporter, cycloheximide protein synthesis inhibition counterscreen. max response, %; in the data active = max response mostly above about 13%, no sharp cut-off; inactive = mostly below about 14%; note: read at 38.3 µM for the half of the compounds with a filed dose; 0% is about no effect
# FMDV antiviral: High Throughput Screening for Foot and Mouth Disease Virus Antivirals; FMDV antiviral cell-based qHTS; Potency, µM (highest dose often 57.9 µM), for the others: at the top dose activity change, negative = inhibition, actives largely listed as inhibitors; actives 1.2% (n = 410,000); calls by dose curve; tested in HEK293T cells; note: read-out not given here; potency is the fitted concentration of half-maximal effect; % is set by controls: 0 for no effect and ±100 for the full control effect; nearly all actives have a fitted effect of over 45% in size
# Shiga inhibitor: A qHTS for Small Molecule Inhibitors of Shiga Toxin | Vero cells, Shiga toxin protein synthesis inhibition reporter | inhibition, % at 38.7 µM | actives 9.2% (n = 290,000) | AID 2315, 2010; in the data active = inhibition mostly above about 28%, no sharp cut-off; inactive = mostly below about 43%; note: 0% is about no effect
# Sm TGR block: qHTS Assay for the Inhibitors of Schistosoma Mansoni Peroxiredoxins; Schistosoma mansoni thioredoxin glutathione reductase (TGR), Q962Y6; actives 3% (n = 360,000); Potency, µM (titrated, usually from 114 µM), without a hit: at the top dose activity change, negative = inhibition, usual class: inhibitors; purified TGR, DTNB reduction, TNB absorbance 405 nm; active = well fitted inhibition curve with a large enough effect; inconclusive = small, poorly fitted or top-dose-only effect; inactive = no such curve, though single readings can be large or run the other way; note: potency is the fitted concentration of half-maximal effect; % is set by controls: 0 for no effect and ±100 for the full control effect; nearly all actives have a fitted effect of over 60% in size
#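 Kinetic colorimetric format: TGR-catalysed, NADPH-driven DTNB reduction monitored via TNB absorbance. Enzyme dispensed at 20 nM; compound exposure 15 min at room temperature before reaction start.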
# The depositor's hits bear a star; ? = inconclusive; / = no result shown; [ ] = dose if it differs, or a comment. Only some compounds are listed: those with a hit (about 12% of all), similar ones and a draw of the others.
SMILES,CHX counter,FMDV antiviral,Shiga inhibitor,Sm TGR block
COc1ccc(C(=O)NC(=S)Nc2nc(C)cc(C)n2)cc1Br,21*,18%,3,-8%
O=C(CN1C(=O)C2C3C=CC(C3)C2C1=O)NCCN1CCCc2ccccc21 (centres undefined),7,3%,-2,50µM*
O=C(O)c1ccccc1C(=O)N1CC=C(c2ccccc2)CC1,27*,-22%,72,35µM*
Cc1cc(C(=O)c2ccc(C(C)(C)C)cc2)c(NC(=O)CCl)s1,-2,35µM*,-3,10%
O=C(O)/C=C\C(=O)Nc1ccccc1C(=O)NC1CCCCC1,42*,18%,65*,-32%
O=S(=O)(c1ccc(NC(=S)NC2CC2)cc1)N1CCOCC1,-3,27%,-4,16µM*
O=C(c1cnccn1)N1CCC2(CC1)CCN(c1ccccc1)CC2,/,-17%,/,/
CCN1/C(=C/c2cc[n+](C)cc2)C=Cc2cc(C)ccc21,-1,5µM*,8,-2%
COc1cc(CN(C(=O)c2ccccc2)c2ccccn2)cc(OC)c1OC,/,-12%,/,-5%
CCc1ccc(NC(=O)c2nc(S(=O)(=O)Cc3ccccc3)ncc2Cl)cc1,-8,/,-10,6.3µM*
O=C(O)c1cc(S(=O)(=O)O)ccc1O,-3,-20%,9,-7%
COc1ccc(NC(=O)C2=C(C)Nc3nc(CCCO)nn3C2c2ccc(O)cc2)cc1 (centres undefined),/,-8%,/,2%
COc1ccc(OC)c(Nc2ncnc3c2cnn3-c2ccc(C)cc2)c1,/,2%,/,1%
Cc1ccsc1CN(C)C(=O)CCc1nnc(COc2ccccc2)o1,35*,73%,56*,1%[57.1 µM]
O=C(NCc1ccccc1)NC1(C(=O)Nc2ccc3c(c2)OCCO3)CCCCC1,30*,-14%,71*,4%
CCCCC(=O)Nc1ccc(OCc2cc(=O)n3c(C)csc3n2)cc1,/,0%,/,-2%
O=C(Cc1ccc(Cl)cc1)NC1CC(=O)N(c2ccc3c(c2)OCCO3)C1 (centres undefined),/,3%,/,-3%
COc1ccccc1CNC(=O)CSc1nc(=O)[nH]c2c1CCC2,/,-7%,/,10%
O=C(c1ccc(CSc2ccc(Cl)cc2)cc1)N1CCCC1,23,12%,61*,-2%
O=C(CCc1nnc(COc2ccccc2)o1)NCc1ccccc1,11,-5%,24,7%
CC1=C(C(=O)Nc2ccccc2)C(c2ccc(C(=O)O)cc2)n2nc(SCC(=O)c3ccc(C)cc3)nc2N1 (centres undefined),/,47%,/,1%
O=C(Nc1ccc(OC(F)(F)F)cc1)C1=NCCN1,40*,-5%,38*,6%
Cc1cc(O)c(C(C)C)cc1N=Cc1cc([N+](=O)[O-])ccc1O,2,-12%,4,?
COc1ccc(C(=O)N2CCC3(CC2)CCN(c2ccncc2)CC3)cc1,/,19%,/,/
COc1ccc2nc(NC(=O)c3ccc([N+](=O)[O-])o3)sc2c1,34*,-1%,55*,3%
SMILES,CHX counter,FMDV antiviral,Shiga inhibitor,Sm TGR block
COc1ccc(N(C(=O)c2ccccc2C)S(=O)(=O)c2ccc3c(c2)n(C)c(=O)n3C)cc1,/,-19%,/,3%
S=C1NC2(CCCCC2)Nc2ccccc21,16*,-14%,33,0%
C=Cc1ccc(CN2C(=O)c3ccccc3Sc3ccc(C(=O)OCc4ccco4)cc32)cc1,/,-19%,/,28%
COc1cc(-c2nc(-c3cccc(C)c3)no2)cc(OC)c1OC,16*,/,33*,3%
c1ccc(OCCCc2nc(-c3ccccn3)no2)cc1,34*,4%,42*,?
COc1ccc(NC(=O)/C(C#N)=C/c2cc(C)n(-c3ccc(F)cc3)c2C)cc1,/,-7%,/,-5%
Cc1cc(C)c(CN2C(=O)c3ccccc3S(=O)(=O)c3ccc(C(=O)OCC4CCCO4)cc32)c(C)c1 (centres undefined),/,-6%,/,6%
CCc1cccc(NC(=O)Cn2c(=O)n(CC3CCC(C(=O)NC)CC3)c(=O)c3sccc32)c1 (centres undefined),/,-9%,/,2%
Cc1cccc(NC(=O)CN2C(=O)C3(SCC(=O)N3c3ccccc3)c3ccccc32)c1 (centres undefined),/,-4%,/,-1%
CCCCNc1ncnc2c1cnn2-c1ccccc1,61*,1%,92*,11%
C=Cc1cc2c(s1)c1cnn(Cc3ccccc3F)c(=O)c1n2C,-4,/,-6,/
COc1ccc(C/C(=N\OC(C)=O)c2ccc(OC)cc2)cc1,18*,28%,23,-29%
CC(=O)c1c(C)oc2ccc(OCc3ccccc3)cc12,31*,39%,63*,0%
O=C(OCc1nc2ccccc2s1)c1cccs1,52*,11%,92*,0%
Cc1ccccc1NC(=O)c1c(C)oc2ccc(O)c(CN3CCN(C)CC3)c12,/,-11%,/,10%
NNc1nc2sc3c(c2c(=O)n1-c1ccccc1)CCCC3,23*,-9%,75,31%
Cc1ccc(CNC(=O)C2CCC(=O)N(CC3CCCCC3)C2)o1 (centres undefined),4,-10%,19,28µM*
CC(C)CCNC(=O)C(=O)Nc1c2c(nn1-c1ccccc1)CS(=O)(=O)C2,/,3%,/,-2%
CN(C)C(CNc1ncnc2sc3c(c12)CCCC3)c1ccco1 (centres undefined),15*,-12%,20,-12%
COn1c(-c2ccc(Cl)cc2)nc2ncccc21,49*,1%,60*,1%
Cc1ccc2oc(=O)n(CCOc3ccccc3)c2c1,35*,7%,39*,14%
CCN(CC)c1ccc(NC(=S)Nc2ccc(F)cc2)cc1,27*,15%,48*,-18%
O=C(/C=C/c1ccco1)NCCc1ccc(F)cc1,57*,22%,56*,7.1µM*
O=C(c1ccccc1Br)N(Cc1ccco1)Cc1ccco1,/,-6%,/,-1%
Nn1c(SCC(=O)Nc2ccc3c(c2)OCO3)nnc1-c1cccc(Cl)c1,7,8%,12,-20%
SMILES,CHX counter,FMDV antiviral,Shiga inhibitor,Sm TGR block
CC(=O)c1ccc(NC(=S)N2c3ccccc3CC2C)cc1 (centres undefined),23*,-22%,18,-25%
O=C(c1ccccc1)c1ccc(COC(=O)c2cnccn2)cc1,-1,1%,-5,0%
O=C(OC1CCc2ccccc2C1=O)c1ccccc1O (centres undefined),41*,36%,90*,5%
COc1cc(/C=C(\C#N)C(N)=O)ccc1OCc1c(C)no[n+]1[O-],1,-19%,-2,9%
Cc1ccc2nc(-c3ccncc3)[nH]c2c1,47*,13%,83*,-8%
C=CCc1c(C)nc(-c2ccccc2)nc1Nc1ccc(O)cc1,0,?,-14,-19%
CC1(C)CC(=O)c2cnc(N3CCc4ccccc4C3)nc2C1,24*,/,89*,7%
O=C(CS)Nc1ccc2ccccc2c1,15,14%,49,-35%
Cc1cccc(C(=O)N2CCc3cc(-c4csc(NC(=O)CN5CCCC5)n4)ccc32)c1,9,?,9,12%
Cc1cccc(C(=O)Nc2ccc(N3CCN(C(=O)c4ccco4)CC3)cc2)c1,1,7%,11,0%
